Marburg entry inh: inhibitors of Marburg virus binding or cell entry | Marburg virus pseudotyped entry inhibition, cell reporter | Potency, µM (highest dose often 37.8 µM), hits mostly inhibitors | 300,000 compounds, 1.8% hits; calls by dose curve; tested in HEK293 cells
HCV inhibitor: inhibitors of hepatitis C virus infection; Huh7.5.1 HCVcc-Cre infection, luciferase reporter, 44 h; Potency, µM (top dose mostly 41.8 µM), hits mostly inhibitors; 340,000 compounds, 3.4% hits; active = well fitted inhibition curve with a large enough effect; inconclusive = small, poorly fitted or top-dose-only effect, or another doubt; inactive = no such curve, though single readings can be large or run the other way
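Compounds are dispensed onto cells plated 4 h earlier at 1,000 per well, with HCVcc-Cre virus (about 0.5 moi) added next. Following 44 h of culture, luminescent signal is measured for 15 sec after 15 min with substrate at room temperature.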
FMDV inh: antivirals against foot and mouth disease virus; Potency, µM (highest dose often 57.9 µM), hits mostly inhibitors; 410,000 compounds, 1.2% hits; AID 1159524; FMDV antiviral cell-based qHTS; calls by dose curve; tested in HEK293T cells; also: read-out not given here; nearly all actives have a fitted effect of over 45% in size
Shiga inhibitor: inhibitors of Shiga toxin in Vero cells; Vero cells, Shiga toxin protein synthesis inhibition reporter; inhibition, % at 38.7 µM; 290,000 compounds, 9.2% hits; AID 2315; in the data active = inhibition mostly above about 28%, no sharp cut-off; inactive = mostly below about 43%
CHX counter: counter-screen hit for Shiga toxin inhibitors, cycloheximide | max response, % | 300,000 compounds, 12% hits | cell reporter, cycloheximide protein synthesis inhibition counterscreen; in the data active = max response mostly above about 13%, no sharp cut-off; inactive = mostly below about 14%; also: read at 38.3 µM for the half of the compounds with a filed dose
LASV entry inh: blocks Lassa virus binding to or entry into cells | 300,000 compounds, 1.2% hits | Potency, µM (top dose mostly 37.9 µM), hits mostly inhibitors | AID 540256 | Lassa virus pseudotype entry inhibition, cell reporter; calls by dose curve; tested in HEK293 cells; also: nearly all actives have a fitted effect of over 50% in size
Large screens that a line does not name were inactive. Most compounds without a hit are left out; they make up all but 13% or so of the library.

O=C1OC(N2C(=O)CC[C@H]2C(=O)Nc2ccc(F)c(F)c2)c2ccccc21 (some centres not stated)	none (no result: Marburg entry inh, LASV entry inh)
Cc1ccc(S(=O)(=O)NC2CC2)s1	none (no result: Marburg entry inh, LASV entry inh)
COCCNC(=S)N/N=C(\C)c1ccc(O)cc1	none
NC(=O)CSc1nc2cc(Cl)ccc2c(=O)n1C1CCCCC1	Marburg entry inh inconclusive, HCV inhibitor 11µM
O=C(Nc1cccc(Cl)c1)Nc1ccc(Cl)cn1	none
CC(=O)c1cccc(NC(=O)c2ccc(N(Cc3ccc(C)cc3)S(C)(=O)=O)cc2)c1	Marburg entry inh inconclusive, HCV inhibitor 13µM, FMDV inh inconclusive, LASV entry inh inconclusive
COc1ccccc1CNC(=O)CCCn1nc(C)c2c(C)n(-c3ccccc3)nc2c1=O	none (no result: Marburg entry inh, LASV entry inh)
O=c1ccc2cc3c4c(c2o1)CCCN4CCC3	LASV entry inh inconclusive
CN1C(=O)S/C(=C\c2ccccc2OCc2ccc(C(=O)O)cc2)C1=O	none
CCC(=O)N1CCc2cc(Br)cc(S(=O)(=O)CCC(=O)NCc3cccc(OC)c3)c21	none (no result: HCV inhibitor, Shiga inhibitor, CHX counter)
O=C(c1ccc(Br)cc1)c1cc([N+](=O)[O-])ccc1N1CCCCC1	Marburg entry inh 0.73µM, HCV inhibitor inconclusive, LASV entry inh inconclusive
O=C(CCc1nc(-c2ccccc2F)no1)NCCN1CCc2ccccc2C1	none
O=C(c1ccccc1)N1N=C(C(F)(F)F)CC1(O)c1ccccc1 (configuration not stated)	none (no result: Marburg entry inh, Shiga inhibitor, LASV entry inh)
CC1(C)C(=O)OC(c2cc(Br)ccc2O)C(C)(C)C1=O (configuration not stated)	FMDV inh 35µM
Cc1ccc(-c2csc3ncn(CC(=O)O)c(=O)c23)cc1C	none (no result: Marburg entry inh, LASV entry inh)
COc1ccc(NC(=O)c2ccc3ncsc3c2)c2ccccc12	none
CCOC(=O)c1cn2nc(Oc3ccccc3)ccc2n1	Marburg entry inh inconclusive, Shiga inhibitor 92.7, CHX counter 71.5, LASV entry inh inconclusive
CCOC(=O)c1c(NC(=O)/C=C/C(=O)O)sc(C)c1-c1ccc(C(C)(C)C)cc1	Marburg entry inh 10µM, HCV inhibitor inconclusive, FMDV inh 18µM, LASV entry inh inconclusive
O=C(COc1ccc(Cl)cc1Cl)NNC(=S)NC(=O)c1ccco1	Marburg entry inh inconclusive
NC(=O)C1CCN(c2nc(-c3ccccc3)nc3ccccc23)CC1	HCV inhibitor inconclusive
Cc1c(N2C(=O)/C(=C/c3ccccc3)SC2=S)c(=O)n(-c2ccccc2)n1C	none
Cn1ncc(Cl)c(Oc2ccc(C(C)(C)C)cc2)c1=O	Marburg entry inh inconclusive, CHX counter 20.3
O=C(c1cc2ccccc2oc1=O)N1CCCN(C(=O)c2cc3ccccc3oc2=O)CC1	none (no result: Marburg entry inh, Shiga inhibitor, CHX counter, LASV entry inh)
O=C(Nc1ccc2c(c1)C(=O)N(c1ccccc1)C2=O)C1CCCO1 (configuration not stated)	Shiga inhibitor 32.8, CHX counter 31.9, LASV entry inh inconclusive
Cc1cc(C)nc(NC(=O)c2cccs2)n1	none (no result: Marburg entry inh, LASV entry inh)
COc1cccc(/C=N/N2C(=O)NC3(CCCCC3)C2=O)c1O	CHX counter 37, LASV entry inh inconclusive
CCn1cc(C(=O)NCc2ccco2)c2cc(OC)c(OC)cc2c1=O	CHX counter 20.8
COC(=O)c1cc2ccccc2c(-c2c(O)ccc3ccccc23)c1O	FMDV inh inconclusive, LASV entry inh inconclusive
CC(NC(=O)c1cccc(N2CCCC2=O)c1)c1ccc2c(c1)OCCO2 (configuration not stated)	none
Cc1ccsc1CNc1ncnc2ccc(-c3c(C)noc3C)cc12	FMDV inh inconclusive, Shiga inhibitor 57 (no result: Marburg entry inh, HCV inhibitor, LASV entry inh)
N#C/C(=C(/O)c1ccc(C(=O)c2ccccc2)cc1)c1nc2ccccc2[nH]1	none
O=C(NCCCN1CCCC1=O)Nc1ccc(Cl)cc1Cl	CHX counter 16 (no result: Marburg entry inh, LASV entry inh)
COc1cc(/C=N/NC(=O)c2cc(C34CC5CC(CC(C5)C3)C4)[nH]n2)ccc1O	FMDV inh inconclusive
COc1ccc(CCNC(=O)C(C)n2nc(C)c3c(C)n(-c4ccc(C)cc4)nc3c2=O)c(OC)c1 (configuration not stated)	Marburg entry inh inconclusive, HCV inhibitor 3.2µM, FMDV inh inconclusive, LASV entry inh inconclusive
COc1cccc(NS(=O)(=O)c2ccc3c(c2)N(C(C)=O)CCS3)c1	LASV entry inh inconclusive
Cc1cccc(-n2ncc3c(N4CCCC4)ncnc32)c1	Marburg entry inh inconclusive, HCV inhibitor inconclusive, Shiga inhibitor 86, CHX counter 32, LASV entry inh inconclusive (no result: FMDV inh)
O=C(Cn1c(=O)c2sccc2n(Cc2ccc([N+](=O)[O-])cc2)c1=O)NCCc1ccccc1	Marburg entry inh inconclusive, HCV inhibitor inconclusive, FMDV inh inconclusive, LASV entry inh inconclusive
CCN(CC)CC(O)Cn1c2ccccc2c2ccccc21 (configuration not stated)	Marburg entry inh 13µM, HCV inhibitor inconclusive, LASV entry inh inconclusive
COC(=O)c1nn(-c2ccc3c(c2)CCN3C(C)=O)cc1O	Marburg entry inh inconclusive, FMDV inh 8.9µM, LASV entry inh 2.6µM
Cc1occc1C(=O)N/N=C/c1c(O)ccc2ccccc12	Marburg entry inh 3.5µM, HCV inhibitor inconclusive, Shiga inhibitor 90, CHX counter 36, LASV entry inh inconclusive
Nc1c(-c2ccccc2)n[nH]c1-c1ccccc1	Shiga inhibitor 78, CHX counter 31
O=C(C[n+]1ccc(C(=O)N/N=C/c2ccc(Cl)cc2Cl)cc1)c1ccccc1	none (no result: FMDV inh)
Cc1cccc(-n2ncc3c(N4CCN(CCO)CC4)ncnc32)c1	none (no result: Marburg entry inh, HCV inhibitor, Shiga inhibitor, CHX counter)
CC(C)CN(C(=O)CSc1nc2ccccc2[nH]1)c1c(N)n(Cc2ccccc2)c(=O)[nH]c1=O	none (no result: Marburg entry inh, HCV inhibitor, Shiga inhibitor, CHX counter, LASV entry inh)
S=C(Nc1ccc(CN2CCCCC2)cc1)Nc1cccc(Cl)c1Cl	Marburg entry inh 11.2µM, HCV inhibitor inconclusive, LASV entry inh inconclusive
C[N+](C)(C)CCCCCCC(=O)/C=N/O	none
Cc1ccc(N/N=C/c2ccncc2)cc1	HCV inhibitor inconclusive, Shiga inhibitor 87, CHX counter 42 (no result: Marburg entry inh, LASV entry inh)
O=C(NCc1ccccc1)c1ccc(Cl)nc1	Marburg entry inh inconclusive, Shiga inhibitor 70, CHX counter 40
O=C(Nc1ccc(N2CCOCC2)c(Cl)c1)c1cccnc1Cl	none
OC(COc1ccc(OCC(O)CN2CCCCCC2)cc1)CN1CCCCCC1 (configuration not stated)	Marburg entry inh 11.2µM, HCV inhibitor 7.08µM, LASV entry inh inconclusive
COc1ccc(OC)c(Cc2nnc(CCC(=O)NCc3nc4ccccc4s3)o2)c1	none
O=C(c1ccc(Cl)cc1)c1cnc(-c2ccccc2)s1	HCV inhibitor inconclusive
CC(=O)Nc1ccc(C(=O)Cn2nnc3ccccc3c2=O)cc1	Marburg entry inh inconclusive, Shiga inhibitor 50, CHX counter 13 (no result: HCV inhibitor)
CCNCC(=O)Nc1c(C)cccc1C	HCV inhibitor inconclusive (no result: Marburg entry inh, Shiga inhibitor, CHX counter, LASV entry inh)
COc1ccccc1NC(=O)C(Cc1ccccc1)NS(=O)(=O)c1cccc2nsnc12 (configuration not stated)	LASV entry inh inconclusive (no result: HCV inhibitor, Shiga inhibitor, CHX counter)
C/C(CCc1ccco1)=N\NC(=O)CNc1c(Br)cc(Br)cc1Br	HCV inhibitor inconclusive
Cc1ccc(-c2nc(CSCC(=O)N3CCOCC3)c(C)o2)cc1	Shiga inhibitor 73
Cc1cc2cc(CN(Cc3ccco3)S(=O)(=O)c3c(C)ccc4nsnc34)c(=O)[nH]c2cc1C	Marburg entry inh inconclusive, HCV inhibitor inconclusive, LASV entry inh 8.2µM
O=C(OCC(=O)c1ccccc1Br)c1ccncc1	Shiga inhibitor 63, CHX counter 24, LASV entry inh inconclusive
CC(C)C(NC(=O)c1cccs1)C(=O)NC1=NCCS1 (configuration not stated)	Marburg entry inh inconclusive

Screens (PubChem)
